Source: PubChem
Rango release inh – prevents RanGTP from dissociating the Rango-importin beta complex; Potency, µM (highest dose often 46.1 µM); Biochemical FRET Rango-importin beta, RanGTP-induced dissociation; 340,000 tested, 0.071% active; O95149+P62826; calls by dose curve; also: nearly all actives have a fitted effect of over 45% in size
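Quantitative HTS using a FRET biosensor: 0.1 uM Rango, 0.25 uM importin beta, 0.6 uM Ran, 2 mM GTP, 0.2 uM RCC1 final, PBS with DTT, Tween-20 and BSA. Post-read taken 45 min after Ran addition.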
KAT2A inh – GCN5L2 (KAT2A) acetyltransferase inhibition. Potency, µM (doses to about 58.9 µM), actives largely listed as inhibitors. Q92830. AID 504327. GCN5L2 HAT assay, ThioGlo1 CoA-SH fluorescence. 390,000 tested, 0.21% active
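Compounds, pin-transferred from DMSO stocks, meet 20nM GCN5L2 for 15 min before the reaction begins with H3(1-25) peptide (75uM) and acetyl-CoA (70uM). Thiol-reactive ThioGlo1 reports CoA release over 20 min at room temperature.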
PLK1 PBD inh – blocks phosphopeptide binding to human PLK1 polo-box domain; Plk1 PBD binding of FITC phosphopeptide, fluorescence polarization; Potency, µM, most hits filed as inhibitors; 360,000 tested, 2.8% active; also: series mostly up to about 57 µM; nearly all actives have a fitted effect of over 65% in size
Rango complex inh – inhibitors of Rango-importin beta complex formation | Q14974 | Rango CFP/YFP FRET sensor + importin beta, 45 min | Potency, µM (highest dose often 92.2 µM) | 340,000 tested, 0.031% active | AID 540263; calls by dose curve; also: nearly all actives have a fitted effect of over 15% in size
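FRET biosensor (snurportin 1 IBB flanked by EYFP and cerulean), 50 nM, with compound 5 min, then 0.125 microM importin beta in PBS, 1 mM DTT, 0.02% Tween-20, 0.1% BSA. CFP/YFP ratio read after 45 min at room temperature; pre-read flags interference.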
VDR inh – vitamin D3 receptor (human) inhibition; Potency, µM, usual class: inhibitors; VDR-SRC2-3 peptide fluorescence polarization, 2 h; P11473; 400,000 tested, 0.93% active
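Fluorescence polarization assay of small-molecule disruption of VDR binding to coregulator peptide SRC2-3. Compounds and controls pin-transferred, then read after 2 h incubation at ambient room temperature.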
PI5P4K alpha inh – PI5P4K alpha (human) kinase inhibition | P48426 | PI5P4Kalpha enzyme, ADP-Glo luminescence, 60 min; stronger effect = lower value | max response, % | 330,000 tested, 1.2% active; active = max response of -50% or lower; inconclusive = between -30% and -50%; inactive = -30% or higher; also: value at the top dose of about 77 µM
Target sequence (P48426 whole entry, looked up): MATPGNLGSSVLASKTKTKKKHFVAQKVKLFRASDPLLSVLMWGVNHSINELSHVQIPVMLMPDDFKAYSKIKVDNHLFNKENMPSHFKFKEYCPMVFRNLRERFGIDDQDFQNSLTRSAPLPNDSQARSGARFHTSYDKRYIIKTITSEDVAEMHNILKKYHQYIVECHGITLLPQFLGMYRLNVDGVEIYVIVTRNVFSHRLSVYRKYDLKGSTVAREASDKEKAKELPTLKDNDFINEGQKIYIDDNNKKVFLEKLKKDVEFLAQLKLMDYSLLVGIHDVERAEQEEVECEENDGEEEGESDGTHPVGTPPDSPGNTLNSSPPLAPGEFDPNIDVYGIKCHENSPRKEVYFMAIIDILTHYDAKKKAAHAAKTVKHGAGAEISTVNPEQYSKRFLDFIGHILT
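Enzyme plus substrate dispensed, test compounds pinned in, then ATP (5 microM final) added. After 60 min at RT, ADP-Glo reagent 1 for 45 min and reagent 2 for 30 min preceded luminescence imaging.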
Hits are given with their value. Compounds with a hit are over-represented: about 3.6% of the library has one in this group of screens. Unless noted, calls follow the shape of the dose curve; as a rule, active = well fitted curve in the direction sought with a large enough effect; inconclusive = small, poorly fitted or top-dose-only effect, or another doubt; inactive = no such curve, though single readings can be large; an effect the other way counts as inactive or inconclusive.

For Cc1ccccc1CNCc1c(C(=O)O)c(C)n(Cc2ccc(F)cc2Cl)c1C the results were KAT2A inh inactive and VDR inh inactive.
For CCOc1cc(/C=C2/SC(=S)NC2=O)ccc1OC(=O)c1ccco1 the results were Rango release inh inactive, KAT2A inh inactive, PLK1 PBD inh 21µM, Rango complex inh inactive, VDR inh inactive and PI5P4K alpha inh -86.
CCCCN(C)CCNC(=O)c1cc(-c2cccnc2)nc2ccc(S(=O)(=O)N3CCC(C)CC3)cc12 was read as Rango release inh inconclusive, KAT2A inh inactive, PLK1 PBD inh 27µM, Rango complex inh inactive, VDR inh inconclusive and PI5P4K alpha inh inactive.
CCCNc1ncc2c(=O)[nH][nH]c(=O)c2n1 was read as Rango release inh inactive, PLK1 PBD inh inactive, Rango complex inh inactive, VDR inh inactive and PI5P4K alpha inh -55.3.
For O=C1c2ccccc2C(=O)N1CCSc1ncn[nH]1 the results were Rango release inh inactive, KAT2A inh inactive, PLK1 PBD inh inactive, Rango complex inh inactive, VDR inh inactive and PI5P4K alpha inh inactive.
`CN(C)C(=O)CSc1nc2cc(S(=O)(=O)N3CCOCC3)ccc2o1` gave Rango release inh inactive, KAT2A inh inactive, PLK1 PBD inh 21.2µM, Rango complex inh inactive, VDR inh inconclusive and PI5P4K alpha inh inactive.
Screening O=C(NCCN1CCCCC1)c1ccc(Cn2c(SCc3ccccc3)nc3cccnc32)cc1 returned KAT2A inh inactive and VDR inh inactive.
`CCOC(=O)C1CCN(C(=S)Nc2ccccc2)CC1` gave Rango release inh inactive, KAT2A inh inactive, PLK1 PBD inh inactive, Rango complex inh inactive, VDR inh inactive and PI5P4K alpha inh inactive.
`CC(=O)Nc1ccc(Sc2ccccc2C(=O)O)cn1` gave Rango release inh inactive, KAT2A inh inactive, PLK1 PBD inh inactive, Rango complex inh inactive, VDR inh inactive and PI5P4K alpha inh -56.0.
For CCn1nc(C(=O)OCC(=O)NC(C)C)c2ccccc2c1=O the results were Rango release inh inactive, KAT2A inh inactive, PLK1 PBD inh 19µM, Rango complex inh inactive, VDR inh inconclusive and PI5P4K alpha inh inactive.
COc1ccc(OC)c(-c2csc(NC(=O)COC(=O)c3ccc(NC(=O)CC#N)cc3)n2)c1 was read as Rango release inh inactive, KAT2A inh inconclusive, PLK1 PBD inh inactive, Rango complex inh inconclusive, VDR inh inactive and PI5P4K alpha inh -61.
Screening CCOc1ccc(-c2nc3c(c(CC)nn3-c3ccccc3)c3cc(OC)c(OC)cc23)cc1 returned KAT2A inh inactive and VDR inh inactive.
Screening COc1ccc(CC(=O)Nc2ccc(-c3nc4ccccc4s3)c(C)c2)cc1OC returned KAT2A inh inactive and VDR inh inactive.
Screening Cc1cccc(N(C)S(=O)(=O)c2c(C)[nH]c(C)c2C(=O)N2CCCC2)c1 returned Rango release inh inactive, KAT2A inh inactive, PLK1 PBD inh 23.8µM, Rango complex inh inactive, VDR inh inactive and PI5P4K alpha inh inactive.
Screening COc1ccc(C2C=C(c3ccccc3)Nc3nc(NC(=O)/C=C/c4ccc(F)cc4)nn32)cc1 (stereo not drawn) returned KAT2A inh inactive and VDR inh inactive.
Screening COc1ccc(CNC(=O)Nc2ccccc2)cc1 returned Rango release inh inactive, KAT2A inh inactive, PLK1 PBD inh 11.9µM, Rango complex inh inactive, VDR inh inconclusive and PI5P4K alpha inh inactive.
`COc1ccccc1N1CCN(c2ccc(=O)n(CC(=O)NCc3ccc(F)cc3)n2)CC1` gave KAT2A inh inactive and VDR inh inactive.
For Clc1ccccc1OCc1nnc(-c2ccccc2Br)o1 the results were Rango release inh inactive, KAT2A inh inactive, PLK1 PBD inh inactive, Rango complex inh inactive, VDR inh inactive and PI5P4K alpha inh inactive.
For CNc1ccnc(-c2c(C)noc2C)n1 the results were KAT2A inh inactive and VDR inh inactive.
Screening Cc1ccc(CN(C(=O)COc2ccc(Cl)cc2Cl)C2CCS(=O)(=O)C2)o1 (stereo not drawn) returned KAT2A inh inactive and VDR inh inactive.
For COc1ccccc1N(Cc1cc(=O)[nH]c2ccccc12)C(=O)C(C)C the results were Rango release inh inactive, KAT2A inh inactive, PLK1 PBD inh inactive, Rango complex inh inactive, VDR inh inactive and PI5P4K alpha inh inactive.
Screening CCc1ccc(C2CC(=O)Nc3cc4c(cc32)OCO4)cc1 (stereo not drawn) returned KAT2A inh inactive and VDR inh inactive.
CCCN(C(=O)Cn1c(=O)oc2cc(Cl)ccc21)c1ccc(C(C)C)cc1 was read as KAT2A inh inactive and VDR inh inactive.
`CC(C)Sc1ccc(C(=O)Nc2ccc(F)cc2F)cn1` gave Rango release inh inactive, KAT2A inh inactive, PLK1 PBD inh 18.9µM, Rango complex inh inactive, VDR inh inactive and PI5P4K alpha inh inactive.
Screening COc1ccc(-n2c(C)cc(/C=C3\C(=O)NN(c4ccccc4)C3=O)c2C)cc1 returned Rango release inh inactive, KAT2A inh inactive, PLK1 PBD inh inactive, Rango complex inh inactive, VDR inh inactive and PI5P4K alpha inh inactive.
CCN(CC)CCCNC(=O)c1ccc(Cl)c(S(=O)(=O)Nc2ccccc2OC)c1 was read as Rango release inh inactive, KAT2A inh inactive, PLK1 PBD inh inactive, Rango complex inh inactive, VDR inh inactive and PI5P4K alpha inh inactive.
`COc1ccc(C(=O)O/N=C(\N)c2ccccn2)cc1` gave Rango release inh inactive, KAT2A inh inactive, PLK1 PBD inh inactive, Rango complex inh inactive, VDR inh inactive and PI5P4K alpha inh -71.4.
COc1ccc(-n2cc(C(=O)NC(C)c3ccccc3)c3ccccc3c2=O)cc1 (stereo not drawn) was read as KAT2A inh inactive and VDR inh inactive.
For COc1ccc(N(CC(=O)N/N=C/c2ccc3c(c2)OCO3)S(=O)(=O)c2ccc(NC(C)=O)cc2)cc1 the results were Rango release inh inactive, KAT2A inh inactive, PLK1 PBD inh 26.7µM, Rango complex inh inactive, VDR inh inactive and PI5P4K alpha inh inactive.
O=C(c1ccc([N+](=O)[O-])cc1)N1CCN(c2ncc(Br)cn2)CC1 was read as Rango release inh inactive, KAT2A inh inactive, PLK1 PBD inh 27µM, Rango complex inh inactive, VDR inh inconclusive and PI5P4K alpha inh inactive.
Screening C#CC[N+](C)(C)CCCCCCCCC returned Rango release inh inactive, KAT2A inh inactive, PLK1 PBD inh 37.7µM, Rango complex inh inactive, VDR inh inactive and PI5P4K alpha inh inactive.
`CNc1nc2[nH]c(=O)c3c(c2s1)OC(N)=C(C#N)C3c1ccccc1` (stereo not drawn) gave Rango release inh inactive, KAT2A inh inactive, PLK1 PBD inh inactive, Rango complex inh inconclusive, VDR inh inactive and PI5P4K alpha inh inconclusive.
